From PubChem BioAssay (EPA / NIEHS) come the findings set out here.

Common to all, as to conditions: mRNA level, 48 h; actives raise or lower the signal
Read-out in assay [1]: ATP-citrate lyase (ACLY), ACLY (gene 47)
In words: LTEA_HepaRG_ACLY: Life Technologies and Expression Analysis (LTEA) Assay for ATP-citrate lyase (ACLY) using HepaRG (AID 2283466). The gist of the method: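 HepaRG, 48 h exposure, 8-pt half-log dilutions (top 100 uM), 0.5% DMSO. Readout: ACLY mRNA, TaqMan qRT-PCR, housekeeping-normalized (ACTB/GAPDH/POLR2A). Bidirectional curve fit vs DMSO.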

Read-out in assay [2]: Peroxisomal acyl-coenzyme A oxidase 1 (ACOX1) gene, ACOX1 (gene 51)
In words: LTEA_HepaRG_ACOX1: Life Technologies and Expression Analysis (LTEA) Assay for Peroxisomal acyl-coenzyme A oxidase 1 (ACOX1) gene using HepaRG (AID 2283467). A digest of the protocol: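 Measured by qRT-PCR against three housekeeping genes: ACOX1 transcript change in human HepaRG cells after 48 h dosing. Concentrations ran up to 100 uM in half-log steps. Curves were fitted bidirectionally relative to 0.5% DMSO.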

Read-out in assay [3]: Alkaline Phosphatase, Placental (ALPP) gene, ALPP (gene 250)
In words: LTEA_HepaRG_ALPP: Life Technologies and Expression Analysis (LTEA) Assay for Alkaline Phosphatase, Placental (ALPP) gene using HepaRG (AID 2283468).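 For AC50: differentiated human HepaRG liver cells in serum-free induction medium.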 The gist of the method:
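qRT-PCR readout of ALPP mRNA (Fluidigm TaqMan), normalized to ACTB/GAPDH/POLR2A, after 48 h chemical exposure of HepaRG cells; 8-point half-log series, top 100 uM, 0.5% DMSO vehicle. Bidirectional curve fit versus DMSO baseline.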

Read-out in assay [4]: adenosine kinase (ADK) gene, ADK (gene 132)
In words: LTEA_HepaRG_ADK: Life Technologies and Expression Analysis (LTEA) Assay for adenosine kinase (ADK) gene using HepaRG (AID 2283471). A digest of the protocol: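 Differentiated HepaRG cells dosed 48 h in serum-free induction medium, 0.5% DMSO vehicle, eight half-log concentrations from 100 uM, in duplicate. ADK mRNA by TaqMan qRT-PCR normalised to ACTB, GAPDH, POLR2A; bidirectional fit versus DMSO.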

Read-out in assay [5]: Alpha-fetoprotein (AFP) gene, AFP (gene 174)
In words: LTEA_HepaRG_AFP: Life Technologies and Expression Analysis (LTEA) Assay for Alpha-fetoprotein (AFP) gene using HepaRG (AID 2283472). The gist of the method:
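Human HepaRG cells plated 48 h, then switched to serum-free induction medium and exposed in duplicate for 48 h to 8-point half-log series from 100 uM in 0.5% DMSO. AFP mRNA by qRT-PCR, normalized to ACTB, GAPDH, POLR2A; bidirectional fit versus DMSO.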

Read-out in assay [6]: BCL2L11 (gene 10018)
In words: LTEA_HepaRG_BCL2L11: Life Technologies and Expression Analysis (LTEA) Assay for Bcl-2 (BCL2L11) gene using HepaRG (AID 2283473). The gist of the method: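 HepaRG, 48 h exposure, 8-pt half-log series from 100 uM in 0.5% DMSO, duplicates; qRT-PCR (Fluidigm TaqMan) for BCL2L11, housekeeping-normalized; bidirectional curve fit relative to DMSO baseline.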

Read-out in assay [7]: Apolipoprotein A-V (APOA5) gene, APOA5 (gene 116519)
In words: LTEA_HepaRG_APOA5: Life Technologies and Expression Analysis (LTEA) Assay for Apolipoprotein A-V (APOA5) gene using HepaRG (AID 2283474). A digest of the protocol: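 HepaRG, 48 h chemical exposure in serum-free induction medium, 8-pt half-log series (top 100 uM), 0.5% DMSO vehicle, duplicates. Readout: APOA5 mRNA by qRT-PCR, housekeeping-normalized; bidirectional fit vs DMSO baseline.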

Read-out in assay [8]: Apoptosis regulator Bcl-2 (Homo sapiens) (UniProt P10415)
In words: LTEA_HepaRG_BCL2: Life Technologies and Expression Analysis (LTEA) Assay for Bcl-2 gene using HepaRG (AID 2283475). A digest of the protocol:
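Differentiated HepaRG cells in serum-free induction medium were exposed for 48 h to eight half-log concentrations up to 100 uM in 0.5% DMSO, in duplicate. BCL2 mRNA was quantified by TaqMan qRT-PCR normalised to ACTB, GAPDH and POLR2A, with bidirectional fitting versus DMSO.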

Read-out in assay [9]: Bcl-2 (BID) gene, BID (gene 637)
In words: LTEA_HepaRG_BID: Life Technologies and Expression Analysis (LTEA) Assay for Bcl-2 (BID) gene using HepaRG (AID 2283476). A digest of the protocol:
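Differentiated HepaRG cells in serum-free induction medium were exposed in duplicate for 48 h to eight half-log concentrations up to 100 uM in 0.5% DMSO. BID mRNA was quantified by qRT-PCR, normalized to ACTB, GAPDH and POLR2A.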

Read-out in assay [10]: Caspase-3 (Homo sapiens) (UniProt P42574)
In words: LTEA_HepaRG_CASP3: Life Technologies and Expression Analysis (LTEA) Assay for cysteine-aspartic acid protease (CASP3) using HepaRG (AID 2283477). A digest of the protocol:
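HepaRG, 48 h exposure, 8 conc. (top 100 uM, half-log steps, duplicate), 0.5% DMSO vehicle; qRT-PCR of CASP3 transcript, housekeeping-normalised (ACTB/GAPDH/POLR2A); bidirectional curve fit vs DMSO baseline.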

Read-out in assay [11]: Cytochrome P450 (CYP24A1), CYP24A1 (gene 1591)
In words: LTEA_HepaRG_CYP24A1: Life Technologies and Expression Analysis (LTEA) Assay for Cytochrome P450 (CYP24A1) using HepaRG (AID 2283478). A digest of the protocol:
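qRT-PCR read-out: CYP24A1 transcript levels normalized to three housekeeping genes, bidirectional curve fits against 0.5% DMSO baseline. Human HepaRG cells treated 48 h with chemicals at eight concentrations from 100 uM in half-log steps.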

Read-out in assay [12]: Cytochrome P450 (CYP1A2), CYP1A2 (gene 1544)
In words: LTEA_HepaRG_CYP1A2: Life Technologies and Expression Analysis (LTEA) Assay for Cytochrome P450 (CYP1A2) using HepaRG (AID 2283479). The gist of the method: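 HepaRG, 48 h exposure, top 100 uM, half-log 8-pt, 0.5% DMSO vehicle, duplicates. Readout: TaqMan qRT-PCR of CYP1A2 mRNA, housekeeping-normalized (ACTB/GAPDH/POLR2A). Gain/loss fit relative to DMSO baseline.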

Read-out in assay [13]: cysteine-aspartic acid protease (CASP8), CASP8 (gene 841)
In words: LTEA_HepaRG_CASP8: Life Technologies and Expression Analysis (LTEA) Assay for cysteine-aspartic acid protease (CASP8) using HepaRG (AID 2283480). A digest of the protocol:
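HepaRG, 48 h exposure, duplicate wells; 8 conc, half-log from 100 uM, 0.5% DMSO. Serum-free induction medium. CASP8 mRNA by TaqMan qRT-PCR, norm. ACTB/GAPDH/POLR2A; gain/loss fitted vs DMSO.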

Read-out in assay [14]: Cytochrome P450 (CYP2B6), CYP2B6 (gene 1555)
In words: LTEA_HepaRG_CYP2B6: Life Technologies and Expression Analysis (LTEA) Assay for Cytochrome P450 (CYP2B6) using HepaRG (AID 2283481). A digest of the protocol: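 Read-out is CYP2B6 mRNA by TaqMan qRT-PCR, normalized to three housekeeping genes and fitted bidirectionally against 0.5% DMSO baseline. Human HepaRG cells received test chemicals for 48 h, top concentration 100 uM, half-log dilutions.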

Read-out in assay [15]: CYP2C8 (gene 1558)
In words: LTEA_HepaRG_CYP2C8: Life Technologies and Expression Analysis (LTEA) Assay for CYP2C8 using HepaRG (AID 2283483). A digest of the protocol: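 CYP2C8 mRNA induction or loss, by qRT-PCR normalized to ACTB/GAPDH/POLR2A, is read in HepaRG cells after 48 h treatment. Concentrations run from 100 uM down in half-log dilutions, with 0.5% DMSO as vehicle and baseline.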

Read-out in assay [16]: CYP2C9 (gene 1559)
In words: LTEA_HepaRG_CYP2C9: Life Technologies and Expression Analysis (LTEA) Assay for CYP2C9 using HepaRG (AID 2283484). The gist of the method: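 Cells plated 48 h, switched to serum-free induction medium, then treated in duplicate for 48 h at eight concentrations (max 100 uM, 0.5% DMSO). RNA then analysed by qRT-PCR for CYP2C9; curves fitted in both directions relative to DMSO.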

Read-out in assay [17]: CYP2E1 (gene 1571)
In words: LTEA_HepaRG_CYP2E1: Life Technologies and Expression Analysis (LTEA) Assay for CYP2E1 using HepaRG (AID 2283485). The gist of the method: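 HepaRG cells in serum-free induction medium exposed 48 h to test chemicals, 8 half-log concentrations up to 100 uM in 0.5% DMSO, duplicate. CYP2E1 mRNA by qRT-PCR, normalized to ACTB, GAPDH, POLR2A; bidirectional fit versus DMSO.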

Read-out in assay [18]: CYP4A11 (gene 1579)
In words: LTEA_HepaRG_CYP4A11: Life Technologies and Expression Analysis (LTEA) Assay for CYP4A11 using HepaRG (AID 2283486). The gist of the method:
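CYP4A11 transcript levels were quantified by TaqMan qRT-PCR after HepaRG human liver cells were treated for 48 hours with test chemicals (top 100 uM, half-log dilutions, 0.5% DMSO). Gain or loss of signal was fitted relative to DMSO.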

Read-out in assay [19]: Cytochrome P450 3A4 (Homo sapiens) (UniProt P08684)
In words: LTEA_HepaRG_CYP3A4: Life Technologies and Expression Analysis (LTEA) Assay for CYP3A4 using HepaRG (AID 2283487). The gist of the method: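 Differentiated HepaRG cells in serum-free induction medium exposed in duplicate for 48 h to 8 half-log concentrations up to 100 uM in 0.5% DMSO. CYP3A4 mRNA measured by qRT-PCR normalized to ACTB, GAPDH and POLR2A; bidirectional fit versus DMSO.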

Read-out in assay [20]: Pro-epidermal growth factor (Homo sapiens) (UniProt P01133)
In words: LTEA_HepaRG_EGF: Life Technologies and Expression Analysis (LTEA) Assay for Epidermal growth factor (EGF) using HepaRG (AID 2283489). A digest of the protocol:
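qRT-PCR readout of EGF transcript after 48 h chemical exposure of HepaRG cells; eight concentrations from 100 uM down in half-log steps, duplicate wells, 0.5% DMSO vehicle. Bidirectional curve fitting against DMSO baseline.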

The structures appear in SMILES notation. Calls of active or inactive are those of the source. Rule for the calls: active = hit-call score of the fitted dose curve at least 0.9, where 1 is the maximum; inactive = score below 0.9.

Caspase-3 (Homo sapiens), sequence (P42574 whole entry, looked up): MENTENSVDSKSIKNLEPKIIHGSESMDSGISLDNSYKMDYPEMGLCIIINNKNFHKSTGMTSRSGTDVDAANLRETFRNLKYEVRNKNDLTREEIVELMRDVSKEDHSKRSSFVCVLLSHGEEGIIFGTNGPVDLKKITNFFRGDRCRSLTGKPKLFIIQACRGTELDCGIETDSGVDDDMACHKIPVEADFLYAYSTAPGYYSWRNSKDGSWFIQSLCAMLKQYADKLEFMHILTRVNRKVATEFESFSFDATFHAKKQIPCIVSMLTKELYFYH
Apoptosis regulator Bcl-2 (Homo sapiens), sequence (P10415 whole entry, looked up): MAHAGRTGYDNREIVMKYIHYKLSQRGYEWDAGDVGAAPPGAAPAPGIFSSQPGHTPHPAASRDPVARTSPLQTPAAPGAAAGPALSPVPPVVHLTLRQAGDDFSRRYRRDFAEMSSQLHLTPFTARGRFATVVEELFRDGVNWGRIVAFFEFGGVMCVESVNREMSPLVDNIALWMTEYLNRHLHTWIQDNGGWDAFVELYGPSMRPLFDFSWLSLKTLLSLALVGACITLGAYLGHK
Cytochrome P450 3A4 (Homo sapiens), sequence (P08684 whole entry, looked up): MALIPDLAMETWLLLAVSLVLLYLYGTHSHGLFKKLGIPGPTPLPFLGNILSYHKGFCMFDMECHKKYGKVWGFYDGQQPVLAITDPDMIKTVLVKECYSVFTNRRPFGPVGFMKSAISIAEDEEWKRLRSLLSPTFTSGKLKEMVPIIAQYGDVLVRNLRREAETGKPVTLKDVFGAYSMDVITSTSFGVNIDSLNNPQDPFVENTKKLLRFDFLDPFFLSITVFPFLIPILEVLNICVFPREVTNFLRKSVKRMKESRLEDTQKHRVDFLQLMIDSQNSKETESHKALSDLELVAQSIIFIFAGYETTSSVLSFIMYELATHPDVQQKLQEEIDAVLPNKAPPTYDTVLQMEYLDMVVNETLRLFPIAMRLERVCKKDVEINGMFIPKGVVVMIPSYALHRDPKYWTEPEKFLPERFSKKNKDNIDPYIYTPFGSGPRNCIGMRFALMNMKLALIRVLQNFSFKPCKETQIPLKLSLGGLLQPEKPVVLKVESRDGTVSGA

For `CCCCC(CC)C(=O)O` (centres undefined), the result in [1], in [2], in assay [3], in assay [4], in assay [5] and in assay [6] was inactive. Moreover, the molecule was classed as inactive in assay [7], in assay [8], in assay [9], in assay [10], in assay [11] and in assay [12]. In addition, the outcome in [13], in assay [14], in [15], in assay [16], in assay [17] and in assay [18] was inactive. Besides, the outcome in assay [19] and in [20] was inactive.

By AC50 is commonly meant the concentration giving half of the maximal activity seen. On to `CN(Cc1cnc2nc(N)nc(N)c2n1)c1ccc(C(=O)N[C@@H](CCC(=O)O)C(=O)O)cc1`, for which the call in [1], in assay [3], in assay [4], in assay [6], in assay [7] and in assay [8] was inactive. The result in [9], in assay [10], in [11], in [13], in assay [15] and in assay [18] was inactive. The call in assay [19] and in assay [20] was inactive. The AC50 is 0.231 µM (active) in assay [5], 0.0974 µM (active) in assay [12], 0.16 µM (active) in assay [14] and 0.222 µM (active) in [17].

As for `CCC(C)c1ccccc1O` (centres undefined), the outcome in assay [2], in [3], in [4], in assay [5], in assay [6] and in assay [7] was inactive. Further, the result in assay [8], in [9], in [10], in assay [11], in assay [12] and in assay [13] was inactive. Moreover, the call in [14], in assay [15], in [16], in assay [17], in [18] and in [19] was inactive. Also, the molecule was classed as inactive in [20].

For `CS(=O)(=O)c1ccc([C@@H](CC2CCCC2)C(=O)Nc2cnccn2)cc1Cl`, the outcome in assay [1], in [2], in [4], in [6], in assay [9] and in [10] was inactive. The result in [13] and in [20] was inactive. Further, the AC50 in assay [3] was 81.2 µM (active); in [5], 69.8 µM (active); in assay [7], 71.2 µM (active); in assay [8], 61.8 µM (active).
